From PubChem BioAssay (NCI)
Compounds without any hit were thinned out: in the full panel of roughly 79,000, 15% have a hit. Unmarked numbers belong to inactive results. Calls of active or inactive are those of the source. Cut-off read from the data, not from the text of the source: active = growth inhibition above about 70%; inactive = the rest.

Assays:
[1] = NCI Yeast Anticancer Drug Screen. Data for the rad50 strain (AID 155);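 note: 0% = growth of vehicle-only cultures of the same strain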; conditions: S. cerevisiae rad50 strain growth inhibition; at 50.0 µM; hits give high values
Procedure, shortened: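 Vehicle-treated cultures provide the reference for the growth inhibition reported for compound-exposed, repair-deficient yeast.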

[2] = NCI Yeast Anticancer Drug Screen. Data for the mec2-1 strain (AID 157); conditions: S. cerevisiae mec2-1 strain, at 50.0 µM, hits give high values
Procedure, shortened: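 Readout is yeast growth inhibition, normalised to vehicle-treated controls, in the mec2-1 strain exposed to compound.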

[3] = NCI Yeast Anticancer Drug Screen. Data for the sgs1 mgt1 strain (AID 161);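 note: 0% = growth of cultures given vehicle only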; conditions: S. cerevisiae sgs1 mgt1 strain, at 50.0 µM, hits give high values
Procedure, shortened: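 Percent growth inhibition was derived by comparing compound-exposed mutant yeast with vehicle-exposed cultures. The strain carries alterations in DNA damage repair.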

[4] = NCI Yeast Anticancer Drug Screen. Data for the cln2 rad14 strain (AID 165);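 note: 0% = growth equal to vehicle treated cultures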; conditions: S. cerevisiae cln2 rad14 strain, at 50.0 µM, hits give high values
Procedure, shortened: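 Relative to vehicle controls, growth inhibition of compound-treated cln2 rad14 yeast was recorded.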

[5] = NCI Yeast Anticancer Drug Screen. Data for the bub3 strain (AID 167); conditions: S. cerevisiae bub3 mutant strain, at 50.0 µM, hits give high values
Procedure, shortened: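 Mutant yeast screening strain plus compound; vehicle-treated cultures serve as the 0% inhibition reference.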

[6] = NCI Yeast Anticancer Drug Screen. Data for the mlh1 rad18 strain (AID 175); conditions: S. cerevisiae mlh1 rad18 strain growth inhibition; at 50.0 µM; hits give high values
Procedure, shortened: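 Test agents were incubated with a yeast strain of defined genotype (DNA damage repair defect). Inhibition of growth was derived by comparison with vehicle-exposed cultures.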

SMILES | growth inhibition [1] | growth inhibition [2] | growth inhibition [3] | growth inhibition [4] | growth inhibition [5] | growth inhibition [6]
COc1ccccc1C1CC(c2ccccc2)=Nc2ccccc2S1 (stereo not given) | -3.95% | -45.2% | 1.25% | 5.95% | -30.8% | -1.05%
COc1cc(NN=C(C#N)C#N)c(OC)cc1Cl | 37.6% | 11.2% | 48% | 23.1% | 40.7% | 34.7%
O=C(NCCCN(CCCCN(CCCNC(=O)C(F)(F)F)Cc1ccc2ccccc2c1)Cc1ccc2ccccc2c1)C(F)(F)F | 83.4% (active) | 87.3% (active) | 88.5% (active) | 88.2% (active) | 87% (active) | 92.5% (active)
N#CC(NNC(=O)Cc1ccccc1)c1c(O)ccc2ccccc12 (stereo not given) | 7.45% | -4.9% | 4.5% | -18.2% | -3.15% | -7.25%
OC(CNc1ccccn1)c1ccccc1 (stereo not given) | -3.9% | -44.6% | -35.6% | 29.2% | -33.8% | 16.2%
C[N+](C)(CCCn1ccnc1[N+](=O)[O-])CCCn1ccnc1[N+](=O)[O-] | -15.3% | -6% | 14.8% | 3.55% | -14.8% | 4.8%
CC1=C(C(=O)Nc2ccc(C)cc2)C(c2cccc([N+](=O)[O-])c2)C(C(=O)Nc2ccc(C)cc2)=C(C)N1 | 14.9% | 24.3% | 22.5% | 13.8% | 41% | 4.35%
CCOc1ccc2nc(NC(=O)C(=O)C(C(=O)c3ccccc3-c3ccccc3)C3OC(=O)c4ccccc43)sc2c1 (stereo not given) | -18.7% | 23.9% | -19% | 23.1% | -32.1% | -28.6%
CC(O)CSCC(C)O (stereo not given) | 10.1% | -4.2% | -16.7% | 12.4% | -7.7% | 3.05%
c1ccc2c3c(ccc2c1)CCC3 | -20.9% | -42.9% | -35% | 10% | -25.4% | -12.4%
CCOc1ccc(/C=N/O)cc1OCC | -0.3% | -10.1% | -10.2% | -25.6% | -2.1% | -2.6%
COc1c(C)c(C)c(OC(C)=O)c(C)c1COC(C)=O | 53.9% | 23.8% | 33.2% | 25.6% | 42.9% | 64.7%
O=C(NCCCCCCNC(=O)N1CCCCC1)c1cccnc1 | -7.8% | -21.3% | -3.65% | -27.2% | 13.3% | -33.6%
CCCCS(=O)(=O)c1ccc(Cl)cc1 | -2.65% | -13.9% | -4.45% | -16% | -3.9% | 21.9%
CC(=O)OC1C(C)OC(OC(=O)C2CCC3C(C2)OC2(CC(OC(=O)/C=C/c4ccccc4)C(C)CO2)C32CO2)C(OC2OC(C)C(O)C(O)C2O)C1O (stereo not given) | 1.3% | -16.8% | 2.3% | 13.5% | 3.65% | -62.9%
NCCCc1c(-c2ccccc2)nc(N)[nH]c1=O | -3.15% | -15% | -35.5% | -28.4% | -58% | -3.05%
Nc1ccc2cccc(N)c2n1 | 34.5% | 12.2% | 8.85% | 5.9% | -5.65% | -0.55%
Cc1ccc(NC(=O)OCC2CC3C=CC2C3)cc1NC(=O)OCC1CC2C=CC1C2 (stereo not given) | -21.2% | -14.3% | -14.8% | -6.8% | -3.25% | 3.7%
O=[N+]([O-])c1ccc(C2ON2c2ccccc2)cc1 (stereo not given) (tested in a mixture with another compound) | 3.95% | -1.45% | 20.7% | -9.7% | -7.4% | 25.6%
CCCCCCCCSCCCC(=O)O | -16.9% | -22.8% | -10.8% | -11.3% | -27.7% | -29.2%

SMILES | growth inhibition [1] | growth inhibition [2] | growth inhibition [3] | growth inhibition [4] | growth inhibition [5] | growth inhibition [6]
Nc1cccc2c1C(=O)c1c(N)cccc1C2=O | 99.3% (active) | 99.4% (active) | 94.7% (active) | 98.7% (active) | 99.2% (active) | 99.1% (active)
CC12CCC(=O)[C@@]1(C)CCCC2O (stereo not given in full) | -34.2% | -34.4% | -12.8% | -34.6% | -26.8% | -32.2%
Nc1ccccc1C(=O)ONC(=O)c1ccccc1 | 99.5% (active) | 99.6% (active) | 99.5% (active) | 99% (active) | 99.3% (active) | 99.3% (active)
COc1ccc(/C(C#N)=C\c2ccc(N(C)C)cc2)cc1 | -4.8% | -13.1% | 3.1% | -21.2% | 10.2% | -14.3%
COC1OC2COC(C)(c3ccccc3)OC2C(O)C1[NH-].COC1OC2COC(C)(c3ccccc3)OC2C(O)C1[NH-].[Cl][Pt+2][Cl] (stereo not given) | -0.25% | -2.7% | -7.8% | -25.3% | -3.05% | 35.4%
O=C(N=C1SCCN1C(=O)C(C(F)(F)F)C(F)(F)F)C(C(F)(F)F)C(F)(F)F | -20.6% | -3.5% | 4.95% | 28.4% | 2.3% | -36.9%
O=C(CC1Sc2ccccc2NC1=O)NNc1c(Cl)cc(Cl)cc1Cl (stereo not given) | 6.45% | 0.9% | 4% | 17.3% | 0.55% | 33%
CC1(C)N=C(N)N=C(N)N1c1ccc(C(=O)c2ccccc2)cc1 | 2.65% | -3.5% | -3.3% | -3.1% | 13.5% | 15.5%
CN(C)c1ccc2c(c1)Cc1cc(NC(=O)CCC(=O)O)ccc1-2 | 8.7% | 6.4% | 19.4% | -1.6% | 8.85% | 14.3%
CSC(C(=O)O)c1cc(-c2c(Cl)cccc2Cl)no1 (stereo not given) | -1.95% | 23.8% | 29% | 8.85% | 24.4% | 22.9%
COc1ccc(/C=C/C(=O)C(C)(C)C)cc1OC | 25.4% | 3.9% | 3.6% | 31.5% | 27.9% | 23.2%
C[C@@H]1CC[C@]2(C(=O)O)CC[C@]3(C)C(=CC[C@@H]4[C@@]5(C)CC[C@H](O)C(C)(C)[C@@H]5CC[C@]43C)[C@@H]2[C@]1(C)O | 27.1% | 38.5% | 2.75% | 13.5% | 26.4% | -65%
O=[N+]([O-])c1ccc(Oc2c3ccccc3nc3ccccc23)cc1 | 11.3% | -3.7% | 19.6% | -1.8% | -1.4% | 14.4%
O=C1CC(c2ccccc2)=NCCN1 | -9.2% | 16.2% | 11.9% | -3.55% | -19.4% | -7.25%
COC(=O)c1cnccn1 | -3.3% | -1.35% | -3.85% | -27.4% | 0.75% | -6.3%
CC(Cc1nc2ccccc2[nH]1)Cc1nc2ccccc2[nH]1 | -7% | 17.4% | 7.1% | 21.4% | 2.3% | 15.6%
CCCCCCCCCCCCCCCC[N+](C)(C)CC#CCCl | -3.15% | 99.5% (active) | 48.6% | 98.7% (active) | 99.3% (active) | 48.8%
O=c1[nH]c(Nc2nc3ccccc3[nH]2)nc(O)c1-c1ccccc1 | -2.85% | -14% | -23.2% | -6.7% | -6.05% | -28.6%
CN(C)c1ccc(/C=C(/C(=O)O)c2csc(-c3nc(/C(=C\c4ccc(N(C)C)cc4)C(=O)O)cs3)n2)cc1 | 34.8% | 9.45% | 10.2% | -19.8% | 13.2% | 25.4%
Cc1ccc(C(=S)NC(=O)Nc2ccccc2)cc1 | -7.1% | 9.45% | -17.8% | -20.9% | 45.8% | 1.45%
